VHR inh color: blocks the human dual specificity phosphatase VHR1 | P51452 | recombinant VHR phosphatase, colorimetric substrate read-out | inhibition, % at 20 µM | 50,000 compounds, 0.7% hits; in the data active means inhibition above about 60%
Target sequence (P51452 whole entry, looked up): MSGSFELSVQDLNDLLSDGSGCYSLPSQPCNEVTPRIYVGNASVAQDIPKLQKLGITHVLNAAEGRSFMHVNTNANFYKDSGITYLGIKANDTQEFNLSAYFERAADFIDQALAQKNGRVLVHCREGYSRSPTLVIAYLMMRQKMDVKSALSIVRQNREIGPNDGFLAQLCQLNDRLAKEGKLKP
Each line names hits and unclear results; the compound was inactive in the other large screens. The full list was thinned out, with hits kept by preference.

O=C1NC(=S)N(c2ccc(Br)cc2)C(=O)/C1=C/c1ccc(-c2ccccc2C(=O)O)o1	none
O=C1NC(=S)N(c2ccccc2)C(=O)/C1=C/c1cc(Cl)cc(Cl)c1O	none
CC(=O)Nc1ccc2c(c1)C1C=CCC1C(C(=O)O)N2 (stereo not drawn)	none
Cc1cc(/C=C2/SC(=S)NC2=O)c(C)n1-c1cccc(Cl)c1	VHR inh color 95
Cc1ccc(C(=O)Nc2sc3c(c2C(=O)N2CCCCCC2)CCC(C)C3)cc1 (stereo not drawn)	none
CCN(CC)CCCCCOc1ccc(OC)cc1	none
Cc1ccc(C)n1-c1ccc(C(=O)O)c(Cl)c1	none
COc1ccc2c(c1)C1C=CCC1C(C(=O)O)N2 (stereo not drawn)	none
COc1ccc(-c2ccc(/C=C3/C(=O)NC(=O)N(c4ccc(C)cc4)C3=O)o2)c([N+](=O)[O-])c1	none
COc1cccc(OCCOc2ccc(/C=N/n3cnnc3)cc2OC)c1	VHR inh color 116
C=CCN(CC=C)C(=O)c1ccc(OC)cc1	none
COc1ccc(OC)c2c1C(=O)c1ccccc1C2=O	VHR inh color 94
O=C1NN(c2ccc(Cl)c(Cl)c2)C(=O)/C1=C/c1ccc(Cl)c([N+](=O)[O-])c1	VHR inh color 83
O=C1NC(=S)N(c2ccc(F)cc2)C(=O)/C1=C/c1ccc(Br)o1	VHR inh color 94
CCOC(=O)c1c(N)sc2c1CCN(Cc1ccccc1)C2	VHR inh color 96
Cc1cccc(N2C(=O)C3C(c4ccccc4)C=CC(c4ccccc4)C3C2=O)c1C (stereo not drawn)	none
Fc1ccccc1/C=N/Nc1ccccn1	none
Cc1ccc(COc2ccc3c(c2)oc(=O)c2ccccc23)cc1	none
COc1ccc(-c2ccc(/C=C3/C(=O)NC(=O)N(c4ccccc4)C3=O)o2)c([N+](=O)[O-])c1	VHR inh color 81.3
COc1cc(C=NN2CCN(c3ccccn3)CC2)cc(OC)c1OC(C)=O	none
O=C1/C(=C/c2ccc(O)c([N+](=O)[O-])c2)SC(=S)N1c1ccc(Br)cc1	none
Cc1ccc(C)n1-c1ccc(OCC(=O)O)cc1	none
CCOC(=O)CC(=O)c1sc2nccc(N(C)C)c2c1N	none
CCOC(=O)C1=NNC2C(=O)N(c3ccccc3C)C(=O)C12 (stereo not drawn)	none
Cc1c(Cl)cccc1N=C1NC(=O)/C(=C/c2ccc(-c3ccccc3C(=O)O)o2)S1	VHR inh color 86
Fc1ccccc1-n1nnnc1SCc1cc2c(cc1Cl)OCO2	VHR inh color 114
CCCOC(=O)c1c(N)sc2c1CCC2	none
Cc1ccc(C)n1-c1ccc(O)c(C(=O)O)c1	none
CCc1ccc(/C=C2\C(=O)NN(c3ccccc3)C2=O)cc1	none
O=C1C2C3C=CC(C2C(=O)N1C1CCCCC1)C1C(=O)N(C2CCCCC2)C(=O)C31 (stereo not drawn)	VHR inh color 106
CCOC(=O)C1=C(C)NC(SC)=NC1c1ccc(OC)cc1 (stereo not drawn)	none
Oc1c(Br)cc(Cl)cc1/C=N/Nc1nnc2c(n1)[nH]c1ccccc12	none
COc1ccc(C2/C(=C(/O)c3ccccc3)C(=O)C(=O)N2c2cccc(OC)c2)cc1 (stereo not drawn)	none
COc1ccccc1OCCOc1cccc(/C=N/n2cnnc2)c1	none
COc1cc(/C=C2\C(=O)NN(c3ccc(Cl)c(Cl)c3)C2=O)c([N+](=O)[O-])cc1OC	none
O=C1NC(=O)N(c2ccc(Cl)cc2)C(=O)/C1=C\c1ccc(-c2ccc([N+](=O)[O-])cc2)o1	none
COc1ccc(-c2csc(Nc3ccc(N)cc3)n2)cc1OC	VHR inh color 90.1
O=C1C=CC(=O)c2c1c(-c1ccccc1)nn2-c1ccccc1	VHR inh color 86
CCc1ccccc1NC(=O)c1c(NC(=O)c2cccs2)sc2c1CCC2	none
Cc1ccc([N+](=O)[O-])cc1-c1ccc(/C=C2\C(=O)NC(=O)N(c3ccc(Cl)cc3)C2=O)o1	none
Cc1ccc(S(=O)(=O)/N=C(\Nc2nc(C)cc(C)n2)Nc2ccccc2C)cc1	none
Cc1cc(/C=C2\C(=O)NC(=S)N(c3ccc(Cl)cc3)C2=O)c(C)n1C	none
Cc1cccc(N2C(=O)NC(=O)/C(=C/c3cccn3-c3ccc([N+](=O)[O-])cc3)C2=O)c1	none
Cc1cc(/C=N\Nc2ccc([N+](=O)[O-])cn2)c(C)n1-c1ccccc1F	none
Cc1ccc(-c2nc3ccccc3c(=O)n2-c2cccnc2)cc1	none
CC/C(C)=N/Oc1nc(N)nc(N(C)C)n1	none
Nc1cccc(-c2cc(C(=O)O)c3ccccc3n2)c1	none
CCOc1cc(/C=C2/SC(=S)N(C)C2=O)ccc1OCc1cccc2ccccc12	none
O=C1NC(=S)N(c2cccc(Cl)c2)C(=O)/C1=C/c1ccc(Cl)cc1	none
CCn1c(C)nc2c(I)c(O)ccc21	none
CCOC(=O)COc1cc(C)ccc1C(C)(C)C	none
Cn1c(-c2nc3ccccc3n2C)nc2ccccc21	none
Cc1cccc(NC(=O)c2cc(-c3cccs3)nc3ccccc23)c1	none
COc1ccc2noc3c2c1C(=O)c1ccccc1-3	none
CC(=O)c1ccc(NC(=O)CSc2nc3ccc([N+](=O)[O-])cc3s2)cc1	none
CCOC(=O)C1=C(O)/C(=C\c2ccc(OC)cc2)SC1=Nc1cccc(Cl)c1	none
COC(=O)C1=C(C)N(Cc2ccccc2)C(=O)/C1=C\c1ccc(C(=O)O)cc1	none
CCC(CC)C(=O)Nc1ccc(C)c([N+](=O)[O-])c1	none
Cc1ccc(N2NC(=O)/C(=C/c3ccc(C)c([N+](=O)[O-])c3)C2=O)cc1Cl	none
CC(C)(C)c1ccc(C(=O)CC(=O)c2ccccc2O)cc1	none
COc1ccc(Nc2nc(-c3ccc4ccccc4c3)cs2)cc1	none
Cc1ccc(C)c(N(CC(=O)NC2CCCCC2)S(=O)(=O)c2ccccc2)c1	none
Cc1ccc([N+](=O)[O-])cc1-c1ccc(/C=C2/C(=O)NN(c3ccc(Cl)cc3)C2=O)o1	VHR inh color 74
CCOC(=O)c1c(-c2ccccc2)nn(-c2ccccc2)c1C	none
Cc1cccc(N2C(=O)/C(=C/c3ccc(N(C)C)cc3)SC2=S)c1	none
O=C1NC(=S)N(c2cccc(Br)c2)C(=O)/C1=C/c1ccc(-c2ccccc2C(=O)O)o1	VHR inh color 79.5
CCCC1=NN2C(=N)/C(=C/c3ccccc3C)C(=O)N=C2S1	none
Cc1ccc(C(=O)Nc2sc3c(c2C(=O)N2CCC(C(N)=O)CC2)CCCC3)cc1	none
O=C(NC(=S)Nc1ccc(F)cc1)c1ccccc1	none
CCOc1cc(/C=C2\SC(N3CCCCCC3)=NC2=O)ccc1O	none
COc1cccc(-c2cc(C(=O)Nc3sc(C)c(C)c3C(N)=O)c3ccccc3n2)c1	none
Oc1ccc(C2Nc3ccc4ccccc4c3C3C=CCC32)cc1 (stereo not drawn)	VHR inh color 76.5
CCOc1ccc2oc(-c3ccccc3)c(C(=O)O)c2c1	none
Clc1cccc(N=Cc2ccc(OC3CSC3)cc2)c1	none
COc1ccc(Br)cc1C(=O)Nc1cc(C(F)(F)F)cc(C(F)(F)F)c1	none
Cc1cc(C)cc(-n2c(O)c(/C=C3\C=Nc4ccccc43)c(=O)[nH]c2=O)c1	none
Cc1cc(Oc2ccc(F)c(F)c2)c(F)cc1[N+](=O)[O-]	none
Cc1sc(NC(=O)c2cc(-c3cccs3)nc3ccccc23)c(C(N)=O)c1C	VHR inh color 88.4
Cc1ccc(C)c(-c2csc(N)c2C(=O)OC(C)C)c1	none

Screening data from PubChem.
